Tgondii IFNg = blocks Toxoplasma gondii growth in the presence of IFN-gamma; activity change, negative = inhibition, % (test concentration not listed); 3.8% of 69,000 active; Toxoplasma gondii growth in IFN-gamma-treated host cells; active compounds read low; in the data active = activity change below about -70%, passing the limit was not always enough;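 note: host cells are HeLa cells infected with Toxoplasma gondii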
The depositor's hits bear a star; i = inactive; ! = a repeat was not active. The entries come from a sample that favours hits as a whole.

SMILES	Tgondii IFNg
CCOc1ccccc1-c1nc(CN(c2ccc(OC)cc2)S(=O)(=O)c2ccc(C)cc2)c(C)o1	-19
O=S(=O)(c1ccccc1)N1CCC2(CC1)Nc1ccc(Cl)cc1-n1cccc12	-40
CCc1ccccc1NC(=O)c1nc(Nc2ccc(C)cc2)c2ccccc2n1	-86*
Cc1cc2c(cc1C(=O)N1CCC(O)(CN(C)C)C1)OCCO2 (centres undefined)	18
CN1CCCCC1CCNC(=O)c1ccc(N2CCNCC2)nc1 (centres undefined)	1
Cc1ccc(-n2[nH]c(C)c(CC(=O)O)c2=O)cc1	78
Cc1ccc(CN2CCN(Cc3ccc(O)c(Cl)c3)CC2=O)cc1	-37
COc1ccc(CCCNC(=O)c2ccc(N3CC(O)C3)nc2)cc1	-1
COc1ccc2c(c1)C=C(CN1CCc3nc(N)c(C(=O)N4CCOCC4)cc3C1)CO2	16
COc1ccc(CNC(=O)c2ccc(-c3nc(CN4CCc5ccccc54)c(C)o3)cc2)cc1OC	142
CCc1ccccc1NC(=O)Cn1c(=O)cc(C(=O)N2CCOCC2)c2ccccc21	13
COC(=O)C1=C(C)NC(C)=C(C(=O)OCCCN2CCC(c3ccccc3)(c3ccccc3)CC2)[C@@H]1c1cccc([N+](=O)[O-])c1	-87*
CCN(CC)c1ccc(C2=NNC(=O)CC2C)cc1[N+](=O)[O-] (centres undefined)	-98*
C=CCOC[C@@H]1CNC(=O)[C@H]2CCN(CCOC)CC[C@@H]12	-29
O=S(=O)(c1ccccc1Cl)N1CCc2nc(-c3ccccc3)sc2C1	-15
O=C(CC(SC(=O)c1ccccc1)c1ccc(Cl)cc1)c1ccccc1 (centres undefined)	50
O=C(NC1CCSC1=O)C1CC(=O)N(CCc2ccc(F)cc2)C1 (centres undefined)	-37
Cc1cc(N2CCC3(CCCO3)CC2)c2ccccc2n1	-13
Cc1cccc(NC(=O)Nc2ccc(-c3nc(-c4cc(C)ccc4C)co3)cc2)c1	-22
O=c1[nH]nc(CCCO)n1CCc1ccccc1F	-3
O=c1c(-c2cc(O)c(O)c(O)c2)coc2cc(O)c(O)c(O)c12	19
CN(Cc1cc(-c2ccncc2)no1)Cc1ccc(Cl)s1	-13
Cn1cc(Cc2cc(=O)[nH]n2C)c(-c2ccc(F)cc2)n1	15
COc1ccc(CNC(=O)c2nc(Nc3ccc(C)cc3)c3ccccc3n2)cc1	-29
Cc1nn(-c2ccccc2)c2c1c(=O)n(C)c1ccccc21	-41
SMILES	Tgondii IFNg
CS(=O)(=O)N1CCCCC1CCc1ccccc1 (centres undefined)	-10
CO[C@H]1CN(C(=O)c2ccc(-c3nnn(C)n3)cc2)CC[C@H]1N	-2
CCc1csc(CNC2CCC3(CCNCC3)CC2)n1	-76*
Oc1c(I)cc(I)c2cccnc12	-76*!
Cc1oc(-c2ccccc2)nc1CN1C(=O)CSc2ccc(S(=O)(=O)N3CCCCCC3)cc21	-95*
COC(=O)c1ccc(CSc2ccccc2N)o1	69
CCC(=O)c1ccc(OCC(O)CN2CCN(c3ccccc3)CC2)cc1 (centres undefined)	12
Cc1ccc(C(=O)N2CCC3OCCCC3(COCC3CC3)C2)cn1 (centres undefined)	13
CCC/C=C/c1nc2ccccc2n1CCO	-49
CCCCOc1ccc(NC(=O)CN2CCN(CC)CC2)cc1	-38
O=C(c1cnnn1-c1ccccc1)N(Cc1ccccn1)CC1CCCO1 (centres undefined)	20
COc1cccc(-c2ccc3c(c2)O[C@H](CN(C)Cc2cccnc2)[C@H](C)CN([C@@H](C)CO)S3(=O)=O)c1	-39
C[C@]12CC[C@@H]3c4ccc(O)cc4C(=O)C[C@H]3[C@@H]1CC[C@@H]2O	-3
CSCCC(C(=O)O)n1cnnn1 (centres undefined)	46
Cc1cc(SCC(=O)Nc2ccccc2)nc(SCc2ccc(Cl)cc2)n1	23
O=C1NCC2(CCCN(C(=O)c3cc(-c4ccccc4)on3)C2)O1 (centres undefined)	33
O=C(c1ccccc1)N1CCC2(CC1)NC(=O)N(C1CCN(Cc3ccncc3)CC1)C2=O	7
CC(C)CN1CC2CN(S(=O)(=O)c3ccccc3)CC21 (centres undefined)	1
CO[C@@H]1CN(C)C(=O)c2cc(NC(=O)c3cnccn3)ccc2OC[C@H](C)NC[C@H]1C	10
COc1ccccc1CNc1nc(-c2nnc(-c3ccccc3)o2)nc2ccccc12	-96*
CN1CCC2(CCN(C(=O)c3cc(C(F)(F)F)[nH]n3)CC2)C1	-2
Cc1ccc(CNC(=O)Cn2ncc3c(N4CCCC4)ncnc32)cc1	44
CN(C)CCNC(=O)c1cc(-c2cnc(-c3ccnn3C)nc2)cn1C	71
C=C1c2cccc(O)c2C(=O)C2C(=O)[C@]3(O)C(=O)C(C(N)=O)C(=O)[C@@H](N(C)C)[C@@H]3[C@@H](O)[C@H]12 (some centres undefined)	-72*!
Nc1cccc2nc3ccccc3cc12	-99*
SMILES	Tgondii IFNg
CCN(Cc1ccncc1)C(=O)c1cc(C)c(C)c(S(N)(=O)=O)c1	-16
CC(C)CN1C(=O)C2(CC2C(=O)N2CCN(C)CC2)c2ccccc21 (centres undefined)	-41
C[C@H](CO)N1C[C@H](C)[C@@H](CN(C)Cc2ccc(-c3ccccc3)cc2)Oc2c(NS(C)(=O)=O)cccc2C1=O	-52
CCCC#Cc1ccc2c(c1)O[C@@H](CN(C)Cc1ccccn1)[C@@H](C)CN([C@H](C)CO)S2(=O)=O	-29
Cc1c2oc3c(C)ccc(C(=O)N[C@@H]4C(=O)N[C@H](C(C)C)C(=O)N5CCC[C@H]5C(=O)N(C)CC(=O)N(C)[C@@H](C(C)C)C(=O)O[C@@H]4C)c3nc-2c(C(=O)N[C@@H]2C(=O)N[C@H](C(C)C)C(=O)N3CCC[C@H]3C(=O)N(C)CC(=O)N(C)[C@@H](C(C)C)C(=O)O[C@@H]2C)c(N)c1=O	-82*
Cn1nc(Cn2cccc2)c2c1CN(CC1CCOC1)C2 (centres undefined)	2
C[C@H](CO)N1C[C@H](C)[C@H](CN(C)C(=O)C2CCCCC2)OCCCC[C@H](C)Oc2ccc(NS(=O)(=O)c3ccccc3)cc2C1=O	-102*
CCOc1ccc(CNS(=O)(=O)c2ccc3[nH]c(=O)ccc3c2)cc1OC	-3
O=C1CCCN1CC1CN(C(=O)c2ccsc2)Cc2nccn2C1 (centres undefined)	-35
COc1coc(CN2CCCC(CCc3ccccc3C)C2)cc1=O (centres undefined)	-14
NC(N)=NCCNS(=O)(=O)c1cccc2cnccc12	-49
COc1ccc(-c2ccccc2)cc1-n1ccnc1-c1cnc[nH]1	-82*
COCCN(C)C(=O)c1cc2c(s1)CCN2C(=O)C1CC1	-14
C/C=C/CC(=O)NC1CCN(Cc2cccc(O)c2)CC1	-6
CCOc1ccc(S(=O)(=O)N2CCC3(CC2)Nc2cc(F)ccc2-n2cccc23)cc1	23
Cc1cc(C)c2c(=O)n(Cc3nc(-c4ccc(Cl)cc4)oc3C)c(=O)n(C)c2n1	10
O=C(c1ccc(-c2cccnc2)nc1)N1CCC(Oc2cccnc2)CC1	-8
NCCCCCCNS(=O)(=O)c1cccc2ccccc12	3
